Reference: PubChem BioAssay (NCI)
About 83,000 compounds went through this panel and 20% of them were active in at least one assay; those are over-represented in the sample as a whole.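 96-well plates, one dose, 48 hours. Percent growth reported; active if below 10.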 Values without a mark were called inactive. Active and inactive are the calls of the source.

system: COLO 205 colon; test: NCI-60 one-dose screen, 48 h (100 = growth as untreated, 0 = no growth, -100 = all killed); details: 10 µM unless noted
Experimental: Cells are grown in 96 well plates and exposed to the test compound for 48 hours. Compounds are tested at a single concentration, which is 10^-5 M for most compounds. The reported endpoint is percent growth (GI% or GIPRCNT), where numbers from 0 - 100% represent growth inhibition, and numbers from -100% - 0 represent cell death. For example, a value of 40 represents 60% growth inhibition. A value of 0 means no net growth occurred over the course of the experiment. A value of -40 indicates 40% of cells at the beginning of the experiment died by the end of the experiment. A value of -100 means all cells are dead at the end of the experiment.
NCI-60 Human Tumor Cell Lines Screen was performed using the standard one-dose NCI protocol, which is described in more detail at https://dtp.cancer.gov/discovery_development/nci-60/default.htm.
Compounds with GIPRCNT values below 10 were considered active. Activity score was based on GIPRCNT using the following formula: […]
Score is 0 for GIPRCNT values of 100 or above, 50 for GIPRCNT values of 0, and 100 for GIPRCNT values of -100.

**Q.** How did the growth turn out when `O=C(CN1CCN(c2cc(=O)n(-c3ccccc3)c3ccccc23)CC1)Nc1ccc(F)cc1` was run?
**A.** 85.3%

**Q.** How did the growth turn out when `C#C[C@]1(O)CC[C@H]2[C@@H]3CC=C4c5sc(-c6ccc(C)cc6)nc5CC[C@]4(C)[C@H]3CC[C@@]21C` was run?
**A.** 104%

**Q.** For `COc1cc(/C=C/C(=O)c2ccc(NC(=O)CSc3nnc(-c4ccc(-c5nc6ccc(Cl)cc6[nH]5)cc4)o3)cc2)cc(OC)c1OC`, which growth is on record?
**A.** 106%

**Q.** With `CCOC(=O)C(=O)/C(=C\c1ccc(Cl)cc1)C(=O)N1C(=S)NC(=O)C1CC(C)C` (stereo not given) as the compound, how does the growth read?
**A.** 109%

**Q.** `C#CC(=O)N(c1ccc(OC)cc1OC)C(C(=O)NCC(=O)OCC)c1cccs1` (stereo not given) was tested. Which growth did it give?
**A.** 35%

**Q.** For `CCO/C=N/C1=C(C#N)C(c2ccc(Cl)cc2)c2sc3c(CC)cccc3c2O1` (stereo not given), which growth is on record?
**A.** 14%

**Q.** How did the growth turn out when `CCNC(=O)N1CCc2cc(OC)c(OCCc3ccc(OC)cc3)cc2C1c1ccc([N+](=O)[O-])cc1C` (stereo not given) was run?
**A.** 25.8%

**Q.** For `O=C(CSc1nnc(-c2ccc(Cl)cc2)n1-c1ccccc1)Nc1cccc(Cl)c1`, which growth is on record?
**A.** 82.1%

**Q.** With `O=c1c2ccccc2nc(COc2ccccc2)n1NS(=O)(=O)c1ccc(Cl)cc1` as the compound, how does the growth read?
**A.** 95%

**Q.** `c1ccc(C(c2nc3ncncc3[nH]2)N2CSc3nc4ccccc4n3C2)cc1` (stereo not given) was tested. Which growth did it give?
**A.** 110%

**Q.** `O=C(c1ccc(Cl)cc1)C1[C@H](c2ccc(Cl)cc2)[C@@H](c2ccccc2)NC12C(=O)Nc1ccccc12` (stereo not given in full) was tested. Which growth did it give?
**A.** 73%

**Q.** With `Nc1nc(Nc2ccccc2SSc2ccccc2Nc2nc(N)nc(-c3ccc4ccccc4c3)n2)nc(-c2ccc3ccccc3c2)n1` as the compound, how does the growth read?
**A.** 106%

**Q.** With `CCC(CC)N1C(=O)/C(=c2\sc3n(c2=O)NC2C(N=3)N(CC)C(=O)N2CC)c2ccccc21` (stereo not given) as the compound, how does the growth read?
**A.** 37.8%

**Q.** For `CN(C)CCN(C)c1ccc2ncc(C#Cc3cncc(C(=O)Nc4ccc(CN5CCN(C)CC5)c(C(F)(F)F)c4)c3)n2n1`, which growth is on record?
**A.** 25.1%

**Q.** For `O=C(NCc1ncc[nH]1)c1ccc(-c2nc3ccc4[nH]ncc4c3c3c2CCCC3)cc1`, which growth is on record?
**A.** -10.4% (active)

**Q.** How did the growth turn out when `Cc1nn(-c2ccccc2)c2ncnc(N/N=C/c3ccccc3)c12` was run?
**A.** 104%

**Q.** Which growth does the source give for `CCc1cccc(NC(=O)CNc2cc(S(=O)(=O)N(C)C)cc(C)c2C)c1` here?
**A.** 111%

**Q.** How did the growth turn out when `NC(=O)c1c(NC(=O)c2ccc(F)cc2F)sc2c1CCC(=O)C2` was run?
**A.** 98.7%

**Q.** For `Cn1ccnc1C(=O)/C=C/c1ccc(NC(=O)c2ccc(F)cc2)cc1`, which growth is on record?
**A.** 75.4%

**Q.** `CS(=O)(=O)c1ccc(-n2cc(/C=N/O)c(-c3ccccc3)n2)cc1` was tested. Which growth did it give?
**A.** 101%

**Q.** With `NC(N)=Nc1ccc(Oc2cccc(NC(N)=Nc3ccc(Br)cc3)c2)cn1` as the compound, how does the growth read?
**A.** 16.5%

**Q.** With `CC(=O)c1ccc(Nc2nc(SCC(C)C)nc(-c3ccc(F)cc3)c2C#N)cc1` as the compound, how does the growth read?
**A.** 115%

**Q.** With `Clc1ccc(N/N=c2/oc3ccccc3cc2-c2cc3ccccc3[nH]2)cc1` as the compound, how does the growth read?
**A.** 95.8%

**Q.** How did the growth turn out when `Nc1nc(N)c2c(n1)NC(c1ccc(Cl)cc1)CC(c1ccc(Nc3nc(NCCO)nc(N4CCOCC4)n3)cc1)=N2` (stereo not given) was run?
**A.** 72.6%

**Q.** For `COC(=O)C[Se]C(=O)Cc1c(C)n(C(=O)c2ccc(Cl)cc2)c2ccc(OC)cc12`, which growth is on record?
**A.** 49.5%

**Q.** Which growth does the source give for `CCOc1cccc(-c2nc3sccn3c2-c2ccnc(S(C)(=O)=O)n2)c1` here?
**A.** 99.9%

**Q.** For `Cn1ccnc1C(=O)/C=C/c1ccc(CNC(=O)c2ccc(Cl)cc2)cc1`, which growth is on record?
**A.** 13.6%

**Q.** Which growth does the source give for `CN(C)CCCOc1ccc2c(c1)CN(C(=O)c1cc(C(=O)N3Cc4cccc(F)c4C3)ccc1O)C2` here?
**A.** 109%

**Q.** With `C#Cc1ccc(C(=O)NCc2ccc(/C=C/C(=O)c3nccn3C)cc2)cc1` as the compound, how does the growth read?
**A.** 22.8%

**Q.** With `Nc1ncc(-c2ccc3ncnc(N4CCc5cc(F)c(Cl)cc54)c3c2)cn1` as the compound, how does the growth read?
**A.** 39.9%

**Q.** For `COc1cc2oc(-c3cccc(NC(=O)c4cc(N)ccc4Cl)c3)cc(=O)c2c(OC)c1OC`, which growth is on record?
**A.** 117%

**Q.** Which growth does the source give for `CN1c2ccccc2Sc2cc(C=C(C#N)C#N)ccc21` here?
**A.** 108%

**Q.** With `CCc1cccc2c3c(sc12)C(c1ccc(Cl)cc1)C(C#N)=C(/N=C/c1ccc(Cl)cc1)O3` (stereo not given) as the compound, how does the growth read?
**A.** 16.7%

**Q.** For `c1ccc(C(c2nc3ncncc3[nH]2)N2CSc3nc4ncncc4n3C2)cc1` (stereo not given), which growth is on record?
**A.** 61.8%

**Q.** `COc1ccc(NC2=C(Cl)C(=O)c3nc(C)ccc3C2=O)cc1OC` was tested. Which growth did it give?
**A.** 108%

**Q.** For `NC(N)=Nc1ccc(Oc2cccc(Nc3ccc(Cl)c(C(F)(F)F)c3)c2)cc1`, which growth is on record?
**A.** -4.28% (active)

**Q.** For `C[C@@H]1C[C@H]2C(=O)O[C@@H](C)C(NC(=O)[C@H](Cc3cc(F)cc(F)c3)NC(=O)Nc3ccc(Cl)cc3F)C(=O)N3CCC[C@H]3C(=O)N3CCCC[C@H]3C(=O)N[C@@H](CO)C(=O)N2C1` (stereo not given in full), which growth is on record?
**A.** -23% (active)

**Q.** With `NS(=O)(=O)c1ccc(Nc2nc(Nc3ccccc3)nc3nnc(SCC(=O)NC4CCCCC4)n23)cc1` as the compound, how does the growth read?
**A.** 110%

**Q.** With `O=S(=O)(Nc1cccc2ccccc12)c1ccc(-c2cnc(C3CC3)o2)cc1` as the compound, how does the growth read?
**A.** 9.76% (active)

**Q.** With `Cc1ccc(NC(=O)c2ccc(CN3CCN(C)CC3)cc2)cc1Oc1ccc(-c2[nH]nc3ncnc(N)c23)cc1` as the compound, how does the growth read?
**A.** 28.1%
